Measured values taken from paper PMC4336329 (PLoS ONE, 2015).
The campaign covered roughly 310,000 compounds. About 14,000 (4.5%) showed an effect of 50% or more. The effect is printed as a negative number. The entries come from a sample that favours strong results as a whole.

biological target: human ether-à-go-go-related gene (hERG) potassium channel (human, UniProt Q12809); experiment: primary screen, population patch clamp on CHO cells stably expressing hERG; higher = less effect of the substance
Sequence (Q12809 whole entry, looked up): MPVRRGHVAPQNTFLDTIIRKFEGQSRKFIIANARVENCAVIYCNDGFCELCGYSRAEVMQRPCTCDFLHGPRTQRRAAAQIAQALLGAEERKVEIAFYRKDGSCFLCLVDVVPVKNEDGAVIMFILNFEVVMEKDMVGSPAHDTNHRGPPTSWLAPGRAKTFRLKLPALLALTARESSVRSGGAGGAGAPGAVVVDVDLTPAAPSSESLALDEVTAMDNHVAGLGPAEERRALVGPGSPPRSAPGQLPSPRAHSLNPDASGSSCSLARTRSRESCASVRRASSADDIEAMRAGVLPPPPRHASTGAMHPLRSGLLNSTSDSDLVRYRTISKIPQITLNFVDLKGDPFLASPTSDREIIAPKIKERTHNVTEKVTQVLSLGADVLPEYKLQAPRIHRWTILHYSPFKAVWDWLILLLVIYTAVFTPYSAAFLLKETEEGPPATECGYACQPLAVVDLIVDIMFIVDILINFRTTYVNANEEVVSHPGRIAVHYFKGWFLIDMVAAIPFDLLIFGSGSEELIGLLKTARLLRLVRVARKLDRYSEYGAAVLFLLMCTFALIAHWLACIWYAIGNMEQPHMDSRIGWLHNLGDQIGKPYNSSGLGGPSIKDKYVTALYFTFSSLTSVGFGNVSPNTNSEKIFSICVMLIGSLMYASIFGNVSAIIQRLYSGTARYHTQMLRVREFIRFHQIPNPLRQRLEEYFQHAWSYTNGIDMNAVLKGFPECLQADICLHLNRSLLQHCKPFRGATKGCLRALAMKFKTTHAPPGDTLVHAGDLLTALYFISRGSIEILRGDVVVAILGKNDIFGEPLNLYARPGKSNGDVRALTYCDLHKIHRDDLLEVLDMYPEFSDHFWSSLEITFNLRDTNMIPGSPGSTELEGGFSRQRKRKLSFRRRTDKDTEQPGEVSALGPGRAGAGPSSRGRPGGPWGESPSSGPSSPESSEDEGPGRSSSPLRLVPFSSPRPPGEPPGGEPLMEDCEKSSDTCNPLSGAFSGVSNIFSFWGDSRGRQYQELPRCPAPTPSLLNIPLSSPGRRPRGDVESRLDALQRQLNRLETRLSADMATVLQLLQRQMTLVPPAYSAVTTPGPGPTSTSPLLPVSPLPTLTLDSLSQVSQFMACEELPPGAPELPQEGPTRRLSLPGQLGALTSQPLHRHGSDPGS
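Further: peak tail current of the secondary pulse compared with the same well before compound.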

Row | SMILES | hERG current change (%, negative = inhibition) at 10uM [%]
1 | COc1ccc(-n2cc(-c3ccccc3)c3c(NCCCN4CCOCC4)ncnc32)cc1 | -65
2 | COc1ccc(Br)c(C(=O)NNC(=O)c2ccc(NS(=O)(=O)c3cccs3)cc2)c1 | 12.6
3 | O=C(Nc1ccc(C(F)(F)F)cc1)C1CCCN1S(=O)(=O)c1cccc2cccnc12 (stereo not drawn) | -51.9
4 | COc1ccc(CCn2c(SCCN3CCCCC3)nc3ccccc3c2=O)cc1OC | -53.3
5 | Cc1ccc(-c2nnc3n2N=C(c2ccc(Br)cc2)CS3)cc1 | -1.26
6 | COc1ccc(OC)c(Nc2cc(C)c3ccccc3n2)c1 | 2
7 | COc1cccc(C(=O)N(C)CC(=O)Nc2ccc(F)c(F)c2F)c1 | 11.4
8 | CCn1c(=O)cc(SCC(=O)N2CCN(c3ccccc3F)CC2)c2ccccc21 | -21.7
9 | O=C(CCN1CCN(CC(=O)Nc2ccccc2F)CC1)Nc1ccccc1F | -65.4
10 | Cl.Clc1ccc(CN2C3=NCCCN3c3ccccc32)cc1Cl | -76.3
11 | CCCCCN(C(=O)CN1CCC(Cc2ccccc2)CC1)c1c(N)n(CCCC)c(=O)[nH]c1=O | -48.1
12 | COc1ccccc1NC(=O)CSC1=NCCN1.Cl | 36.3
13 | COc1ccc2nc(Nc3nc(CSc4nnnn4-c4ccccc4)cc(=O)[nH]3)nc(C)c2c1 | -42.1
14 | O=C(CCc1nc(-c2ccccc2F)no1)NCCN1CCN(Cc2ccccc2)CC1 | -43.2
15 | COc1cccc(CN(CC(=O)NCC2CCCO2)C(=O)CNS(=O)(=O)c2ccccc2)c1 (stereo not drawn) | 7.52
16 | COc1ccc(Cl)cc1NC(=O)CN1CCN(C(=O)N2CCOCC2)CC1 | -38.8
17 | COc1ccc(-c2cn[nH]c2-c2ccc(OC)cc2)cc1 | 8.51
18 | CC(C)(C)c1ccc(C(=O)NCC2CCCN2S(=O)(=O)c2ccccc2)cc1 (stereo not drawn) | -6.28
19 | CC(C)Cn1c(N)c(C(=O)COC(=O)/C=C/c2cccs2)c(=O)n(C)c1=O | -49.9
20 | CCOC(=O)C1=C(c2ccccc2)N=C2SCC(=O)N2C1c1ccc(OCC)c(OCC)c1 (stereo not drawn) | 6.45

Row | SMILES | hERG current change (%, negative = inhibition) at 10uM [%]
21 | Cc1n[nH]c(=S)n1/N=C/c1ccc(Br)o1 | 12.5
22 | CC(=O)OCC(OC(C)=O)C(OC(C)=O)C(OC(C)=O)C(=O)Nc1ccccc1 (stereo not drawn) | 16.6
23 | COc1cc(/C=C/C(=O)Nc2ccccc2C(F)(F)F)cc(OC)c1OC | -5.76
24 | Cc1ccc(-n2nnc3c(=O)n(CC(=O)N4CCOCC4)cnc32)cc1 | -3.25
25 | COc1cccc(NC(=O)C(NCC(C)(C)CN(C)C)c2ccccc2)c1.O=C(O)C(=O)O (stereo not drawn) | -48.4
26 | CC(=O)NCC(O)c1ccc([N+](=O)[O-])cc1 (stereo not drawn) | 13.6
27 | Cc1cc(N2CCCC2=O)ccc1S(=O)(=O)Nc1c(C)nn(C)c1C | 12.3
28 | COc1ccc(C)cc1S(=O)(=O)Nc1ccc(F)cc1 | -1.24
29 | COc1cc(N)c(Cl)cc1C(=O)NC1CN2CCC1CC2.Cl.O (stereo not drawn) | -11.1
30 | CN(C)CCN1C(=O)C2C3C=CC(C3)C2C1=O (stereo not drawn) | 20.6
31 | Cn1c(-c2ccsc2)c(-c2cccs2)c2cc(-c3ccc4cc[nH]c4c3)ccc21 | 12.1
32 | COc1ccc(OC)c(S(=O)(=O)n2cnc3ccccc32)c1 | -5.26
33 | CCC1C(=O)C(C)(C)C(=O)OC1c1ccc([N+](=O)[O-])cc1 (stereo not drawn) | -7.26
34 | Cc1ccc(OCC(=O)N(C)CC(=O)Nc2ccc(Cl)c(C(F)(F)F)c2)c([N+](=O)[O-])n1 | -54.8
35 | CCCCC1CC1C(=O)Nc1ncc2c(n1)CC(C)(C)CC2=O (stereo not drawn) | -57.5
36 | NC(=O)CC(NC(=O)c1cccc(Br)c1)c1ccc(NC2CCCCCCCCCCC2)c([N+](=O)[O-])c1 (stereo not drawn) | 5.21
37 | CC(C)c1nc2ccc(NC(=O)C34CC5CC(CC(C5)C3)C4)cc2[nH]1 | 4.9
38 | CCOc1ccc2nc(N(Cc3ccccc3)C(=O)CCNC(C)=O)sc2c1 | -61
39 | COC(=O)C(C)Oc1ccc(Cl)c(CN2OCC(C)(C)C2=O)c1 (stereo not drawn) | 5.26
40 | NC(=O)[C@@H]1CCCN1Cc1nc(Cc2cccc(C(F)(F)F)c2)no1 | 8.45

Row | SMILES | hERG current change (%, negative = inhibition) at 10uM [%]
41 | CCOC(=O)c1ccc(Nc2ncnc3ccc(C)cc23)cc1 | 6.65
42 | COc1ccc(S(=O)(=O)N2CCC(C(=O)NCC3CCCO3)CC2)cc1C (stereo not drawn) | 9.95
43 | Clc1ccc(OCCN2CCCCC2)c(Cl)c1.O=C(O)C(=O)O | -16.2
44 | O=C(Nc1ccc(N2CCOCC2)cc1)c1cccc(S(=O)(=O)N2CCC(Cc3ccccc3)CC2)c1 | 2.84
45 | CCOC(=O)CC(NS(=O)(=O)Cc1ccccc1)c1ccc(C)cc1 (stereo not drawn) | -5.46
46 | O=S(=O)(NCC(c1cccnc1)N1CCOCC1)c1cccs1 (stereo not drawn) | -10.9
47 | Cc1cccc(CN2CCN(c3nc4nonc4nc3NC3CC3)CC2)c1 | -4.44
48 | O=C(NCc1cccnc1)c1cc(Sc2ccc(F)cc2F)nc2ccccc12 | -55.3
49 | CCCc1cc(NCc2ccccn2)n2nc(C)c(-c3ccccc3)c2n1 | 4.77
50 | CC(=O)c1ccc(C(=O)N(CCN(C)C)c2nc3c(Cl)cccc3s2)cc1.Cl | -48.6
51 | CC(=O)NC(CC(=O)Nc1nc(C)cs1)c1ccccc1 (stereo not drawn) | 14.1
52 | Cc1csc(NC(=O)C(C)Oc2ccc(Cl)cc2C)n1 (stereo not drawn) | -21
53 | COc1ccccc1CNC(=O)c1ccccc1C(=O)NC(CC(C)C)C(=O)NCc1ccccc1OC (stereo not drawn) | 10.6
54 | O=C1COc2ccc(NC(=O)N3CCN(c4ccc(F)cc4)CC3)cc2N1 | -79.8
55 | Cc1nc2cc(-c3cccc(F)c3)nn2c(C)c1CCC(=O)N1CCC2(CC1)OCCO2 | -37.5
56 | Brc1ccccc1-c1nnc(COc2ncnc3c2cnn3-c2ccccc2)o1 | 7.27
57 | Cc1nnc(SCC(=O)Nc2cccc(Cl)c2)n1CC1CCCO1 (stereo not drawn) | -7.41
58 | Cc1oc(-c2cccc(Cl)c2)nc1CS(=O)(=O)CC(=O)NCCN1CCCC1 | -0.675
59 | CC(C)Oc1ccc(C2CC(=O)N(c3ccccc3)C2=O)cc1 (stereo not drawn) | 6.47
60 | CC1CCCCC1NC(=O)c1ccc2c(c1)OCCO2 (stereo not drawn) | 3.51
